# The campaign covered roughly 5,500 compounds. About 2,000 (36%) were called active. Inconclusive results (about 18%) are left out. This is one part of the list. A number with no mark means an inactive call. Rule as the data show it: active = normalized growth mostly below about 0.91 (no sharp cut-off); inconclusive = no clear call, values can overlap the other calls; inactive = mostly above about 0.92.
# Test: chemical genetic growth profiling, strain panel (AID 1159580);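 also: tested at 20 µM; growth read once vehicle control cultures reached saturation at 30 °C; 1 = growth at the plate median or of vehicle wells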
# Conditions: S. cerevisiae deletion strains, growth OD
smiles,measurement,setting,value
C[C@@H]1CC[C@@]2(NC1)O[C@H]1C[C@H]3C4CC=C5C[C@@H](O)CC[C@]5(C)C4CC[C@]3(C)C1[C@@H]2C (some centres undefined),normalized growth,"locus YJL187C, strain SWE1 (second series), stronger effect = lower value",0.103 (active)
same,normalized growth,"locus YJR066W, strain TOR1, stronger effect = lower value",0.985
same,normalized growth,"locus YJR075W, strain HOC1, stronger effect = lower value",0.119 (active)
same,normalized growth,"locus YKL009W, strain mrt4, stronger effect = lower value",0.807 (active)
same,normalized growth,"locus YKL068W, stronger effect = lower value",1.01
same,normalized growth,"locus YKL085W, strain MDH1 (second series), stronger effect = lower value",0.942
same,normalized growth,"locus YKL085W, strain MDH1, stronger effect = lower value",0.942
same,normalized growth,"locus YKL160W, strain elf1, stronger effect = lower value",0.12 (active)
same,normalized growth,"locus YKR001C, strain vps1, stronger effect = lower value",0.0859 (active)
same,normalized growth,"locus YKR026C, strain gcn3, stronger effect = lower value",0.0875 (active)
same,normalized growth,"locus YKR091W, strain srl3, stronger effect = lower value",0.109 (active)
same,normalized growth,"locus YLL001W, strain dnm1, stronger effect = lower value",0.074 (active)
same,normalized growth,"locus YLL026W, stronger effect = lower value",0.0713 (active)
same,normalized growth,"locus YLL041C, strain sdh2, stronger effect = lower value",0.075 (active)
same,normalized growth,"locus YLR027C, strain aat2, stronger effect = lower value",0.0705 (active)
same,normalized growth,"locus YLR039C, strain RIC1, stronger effect = lower value",0.33 (active)
same,normalized growth,"locus YLR058C, strain SHM2, stronger effect = lower value",0.0802 (active)
same,normalized growth,"locus YLR102C, strain apc9, stronger effect = lower value",0.088 (active)
same,normalized growth,"locus YLR113W, strain HOG1, stronger effect = lower value",1.04
same,normalized growth,"locus YLR221C, strain rsa3, stronger effect = lower value",0.0678 (active)
same,normalized growth,"locus YLR258W, strain gsy2, stronger effect = lower value",0.0842 (active)
same,normalized growth,"locus YLR262C, strain YPT6 (second series), stronger effect = lower value",0.341 (active)
same,normalized growth,"locus YLR268W, strain sec22, stronger effect = lower value",0.0987 (active)
same,normalized growth,"locus YLR320W, strain mms22, stronger effect = lower value",0.091 (active)
same,normalized growth,"locus YLR342W, strain FKS1 (second series), stronger effect = lower value",0.0987 (active)
same,normalized growth,"locus YLR342W, strain FKS1, stronger effect = lower value",0.0952 (active)
same,normalized growth,"locus YLR357W, strain rsc2, stronger effect = lower value",0.172 (active)
same,normalized growth,"locus YLR370C, strain arc18, stronger effect = lower value",0.066 (active)
same,normalized growth,"locus YLR371W, strain rom2, stronger effect = lower value",0.0867 (active)
same,normalized growth,"locus YLR384C, strain iki3, stronger effect = lower value",0.702 (active)
same,normalized growth,"locus YLR418C, strain cdc73, stronger effect = lower value",0.127 (active)
same,normalized growth,"locus YML016C, strain PPZ1, stronger effect = lower value",0.0701 (active)
same,normalized growth,"locus YML032C, strain rad52, stronger effect = lower value",0.112 (active)
same,normalized growth,"locus YML120C, strain ndi1, stronger effect = lower value",0.0773 (active)
same,normalized growth,"locus YML124C, strain tub3, stronger effect = lower value",0.0964 (active)
same,normalized growth,"locus YMR058W, strain fet3, stronger effect = lower value",0.0836 (active)
same,normalized growth,"locus YMR078C, strain ctf18, stronger effect = lower value",0.0876 (active)
same,normalized growth,"locus YMR125W, strain sto1, stronger effect = lower value",0.089 (active)
same,normalized growth,"locus YMR129W, stronger effect = lower value",0.0739 (active)
same,normalized growth,"locus YMR205C, strain PFK2, stronger effect = lower value",0.15 (active)
same,normalized growth,"locus YMR223W, strain ubp8, stronger effect = lower value",0.0986 (active)
same,normalized growth,"locus YMR231W, strain pep5, stronger effect = lower value",0.319 (active)
same,normalized growth,"locus YMR307W, strain GAS1, stronger effect = lower value",0.145 (active)
same,normalized growth,"locus YNL067W, strain RPL9B, stronger effect = lower value",0.132 (active)
same,normalized growth,"locus YNL071W, strain lat1, stronger effect = lower value",0.0643 (active)
same,normalized growth,"locus YNL183C, strain NPR1, stronger effect = lower value",0.989
same,normalized growth,"locus YNL209W, strain ssb2, stronger effect = lower value",0.19 (active)
same,normalized growth,"locus YNL233W, strain BNI4, stronger effect = lower value",0.0774 (active)
same,normalized growth,"locus YNL248C, strain rpa49, stronger effect = lower value",0.079 (active)
same,normalized growth,"locus YNL250W, strain rad50, stronger effect = lower value",0.889 (active)
same,normalized growth,"locus YNL271C, strain bni1, stronger effect = lower value",0.848 (active)
same,normalized growth,"locus YNL298W, strain CLA4, stronger effect = lower value",0.767 (active)
same,normalized growth,"locus YNL307C, strain MCK1, stronger effect = lower value",0.0706 (active)
same,normalized growth,"locus YNL322C, strain KRE1 (second series), stronger effect = lower value",0.0978 (active)
same,normalized growth,"locus YNR049C, strain mso1, stronger effect = lower value",0.0668 (active)
same,normalized growth,"locus YNR052C, strain pop2, stronger effect = lower value",0.282 (active)
same,normalized growth,"locus YOL012C, strain htz1",0.198
same,normalized growth,"locus YOL147C, strain pex11, stronger effect = lower value",0.0757 (active)
same,normalized growth,"locus YOR001W, strain rrp6, stronger effect = lower value",0.083 (active)
same,normalized growth,"locus YOR061W, strain CKA2, stronger effect = lower value",0.0862 (active)
same,normalized growth,"locus YOR069W, strain VPS5, stronger effect = lower value",0.104 (active)
same,normalized growth,"locus YOR070C, strain gyp1, stronger effect = lower value",0.151 (active)
same,normalized growth,"locus YOR080W, strain dia2, stronger effect = lower value",0.277 (active)
same,normalized growth,"locus YOR083W, strain WHI5, stronger effect = lower value",0.134 (active)
same,normalized growth,"locus YOR106W, strain vam3, stronger effect = lower value",0.0987 (active)
same,normalized growth,"locus YOR136W, strain idh2, stronger effect = lower value",0.108 (active)
same,normalized growth,"locus YOR144C, strain elg1, stronger effect = lower value",0.0812 (active)
same,normalized growth,"locus YOR184W, strain ser1, stronger effect = lower value",0.0846 (active)
same,normalized growth,"locus YOR231W, strain MKK1, stronger effect = lower value",1.03
same,normalized growth,"locus YOR265W, strain rbl2, stronger effect = lower value",0.0812 (active)
same,normalized growth,"locus YOR270C, strain vph1, stronger effect = lower value",0.0993 (active)
same,normalized growth,"locus YOR290C, strain snf2, stronger effect = lower value",0.074 (active)
same,normalized growth,"locus YOR316C, strain cot1, stronger effect = lower value",0.0883 (active)
same,normalized growth,"locus YPL051W, strain arl3, stronger effect = lower value",0.436 (active)
same,normalized growth,"locus YPL055C, strain LGE1, stronger effect = lower value",0.137 (active)
same,normalized growth,"locus YPL078C, strain atp4, stronger effect = lower value",0.0699 (active)
same,normalized growth,"locus YPL106C, strain sse1, stronger effect = lower value",0.154 (active)
same,normalized growth,"locus YPL240C, strain hsp82, stronger effect = lower value",0.0838 (active)
same,normalized growth,"locus YPL256C, strain CLN2, stronger effect = lower value",1.07
same,normalized growth,"locus YPR119W, strain clb2, stronger effect = lower value",0.0943 (active)
same,normalized growth,"locus YPR141C, strain kar3, stronger effect = lower value",1.06
same,normalized growth,"locus YPR163C, strain tif3, stronger effect = lower value",0.0947 (active)
same,normalized growth,"locus YPR167C, strain met16, stronger effect = lower value",0.0878 (active)
same,normalized growth,"strain wtn01, stronger effect = lower value",0.0815 (active)
